These results are taken from PubChem BioAssay (NCATS).

Test [1] is described as follows: qHTS Assay for Identifying Gametocytocidal Compounds (AID 743244).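 For max response: % is set by controls: 0 for no effect and ±100 for the full control effect; actives lower the fluorescent signal which means gametocytes are killed.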 Note: potency is the fitted concentration of half-maximal effect. As to conditions: P. falciparum 3D7 stage III-V gametocytes, alamarBlue, 72 h; max response: stronger effect = lower value. In a few lines:
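Compounds are pinned into medium, gametocytes (stage III–V, 3D7, 20,000 cells/well) added, and plates held 72 h at 37 °C in 5% CO2. AlamarBlue follows for 24 h before fluorescence reading.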

A short description of test [2]: qHTS assay for measurement of the activity of small molecule inhibitors on Zika virus induced Caspase-3 activity in human iPSC derived neural progenitor cells (hNPCs) (AID 1224857). Note: % of control where 0% means no effect; nearly all actives have a fitted effect of over 65% in size. In short, it runs like this: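 Pretreat hNPCs with compound 1 h; infect ZIKV 2 FFU/cell; 6 h 37 C, 5% CO2; Caspase-Glo 3/7, 30 min RT; luminescence; normalize to no-virus and virus-only wells.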

Test [3] is described as follows: qHTS assay for measurement of the activity of small molecule inhibitors on Zika virus induced Caspase-3 activity in human astrocytoma cells (AID 1224859).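 Note: plate controls were ZIKV-infected untreated cells for no effect and uninfected cells for full effect.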 In short, it runs like this:
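Human SNB-19 astrocytoma cells in RPMI 1640 with 10% FBS receive compound one hour ahead of Zika virus at 2 FFU/cell. After 6 h infection, caspase-3/7 activity is detected by Caspase-Glo luminescence.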

Test [4] in a line: P-glycoprotein substrates identified in KB-8-5-11 adenocarcinoma cell line, qHTS therapeutic library screen (AID 1346987). Note: nearly all actives have a fitted effect of over 65% in size. Note: potency is the fitted concentration of half-maximal effect. In a few lines: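 Compounds are pinned in dose-response onto KB-8-5-11 cells (500 cells/well, colchicine-free medium) and left 72 h at 37 degree C. CellTiter-Glo luminescence then yields AC50 values.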
A short description of test [5]: qHTS assay for small molecule agonists of the antioxidant response element (ARE) signaling pathway measured by Nrf2-dependant transcriptional activity - cell viability counter screen (AID 720653; active = well fitted curve in the direction sought with a large enough effect in the repeat runs; an effect the other way counts as inactive or inconclusive; note: % is set by controls: 0 for no effect and ±100 for the full control effect). As to conditions: ARE-bla HepG2 viability, CellTiter-Glo ATP luminescence, 16 h; max response: stronger effect = lower value. In a few lines: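 ARE-bla HepG2 cells (2,000/well) rested 5 hrs at 37C/5% CO2, then exposed to compounds in DMSO for 16 hrs. Viability was read in the same wells as intracellular ATP by luminescence, 30 min at room temperature after reagent addition.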

Test [6] is described as follows: qHTS assay for cell viability of HEK293 cells (AID 743288). Note: % is set by controls: 0 for no effect and ±100 for the full control effect; nearly all actives have a fitted effect of over 50% in size. As to conditions: ATP luminescence (CellTiter-Glo), 18 h, stronger effect = lower value. In short, it runs like this: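 HEK293, 18 h, 37 C, ATP luminescence. Cells at 2,000/well were allowed at least 5 h to settle before dosing; CellTiter-Glo developed 30 min at RT.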
The nature of test [7]: qHTS assay for cell viability of the p53RE-bla HCT-116 cell line (AID 743292). Note: % is set by controls: 0 for no effect and ±100 for the full control effect; nearly all actives have a fitted effect of over 55% in size. In short, it runs like this:
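Quantitative high-throughput format: compounds in DMSO were pinned onto p53RE-bla HCT-116 cells (4,000/well) and incubated 16 h at 37 C. Total intracellular ATP, read by CellTiter-Glo luminescence, reflects viable cell number.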

Test [8] in a line: qHTS assay for small molecule agonists of the antioxidant response element (ARE) signaling pathway measured by Nrf2-dependant transcriptional activity (AID 720636; active = well fitted curve in the direction sought with a large enough effect in the repeat runs; an effect the other way counts as inactive or inconclusive;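 note: HepG2 cells with an ARE-driven luciferase reporter; % of control where 0% means no effect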). In short, it runs like this:
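First, ARE-luc HepG2 cells attached for 6 hr at 37 C in 1% dialyzed FBS medium. Next, compound or DMSO was added and incubated 16 hr. Finally, ONE-Glo reagent was added and luminescence measured after 30 min.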

The nature of test [9]: qHTS assay for small molecule antagonists of the retinoid-related orphan receptor gamma (ROR-gamma) signaling pathway - cell viability counter screen (AID 720652; active = well fitted curve in the direction sought with a large enough effect in the repeat runs; an effect the other way counts as inactive or inconclusive;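 note: series mostly up to about 92 µM; compound exposure lasted 16 hr before ATP read; % is set by controls: 0 for no effect and ±100 for the full control effect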). In a few lines: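 Cytotoxicity counter screen: intracellular ATP (CellTiter-Glo luminescence) measured in the doxycycline-induced CHO RORE-luciferase reporter line after 16 hr compound exposure at 37 C, 5% CO2.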

The structures appear in SMILES notation. Values joined by “and” are separate entries in the source; they are usually repeats but may differ in a detail not shown here. Equal values may be shown once. A number with no mark means an inactive call. Records with an inconclusive call do not appear. Active and inactive are the calls of the source. Unless noted, calls come from the whole dose curve; as a rule, active = well fitted curve in the direction sought with a large enough effect; inconclusive = small, poorly fitted or top-dose-only effect, or another doubt; inactive = no such curve, though single readings can be large; an effect the other way counts as inactive or inconclusive.

In the case of `CC(=O)Nc1ccc(S(=O)(=O)Nc2cc(C)on2)cc1`, in test [1], the max response was 3.06%. Besides, the Potency entry in [2] and in test [4] was “inactive” throughout. Further, in [3], the compound was classed as inactive.
As to `CC(CCc1ccc2c(c1)OCO2)NN` (configuration not stated), in test [1], the max response was 15.4%. Also, the Potency result in [2] and in test [4] was “inactive” in each case. In [3], the outcome was inactive.
For the compound `COc1ccccc1OCC1CNC(=O)O1` (configuration not stated), the max response in test [1] is -14.2%. The Potency result in test [2] and in [4] was “inactive” each time. In addition, the compound was classed as inactive in [3].
With `CC(=O)CC/C=C(\C)CC/C=C(\C)CC/C=C(\C)CCC=C(C)C`, the max response in [1] was -1.07%. Further, the Potency entry in test [2] and in test [4] was “inactive” each time. Also, in test [3], the call was inactive.
For `Nc1ccc2cc3ccc(N)cc3nc2c1`, the Potency in test [1] was 12.6 µM (active); in [4], 14.6 µM (active). For the same compound, the Potency entry in test [2] was “inactive”. Further, the call in [3] was inactive.
As to `CCCCC/C=C\C/C=C\CCCCCCCC(=O)NC(C)c1ccccc1` (configuration not stated), the max response in test [1] is -1.75%. Also, the Potency entry in test [2] and in test [4] was “inactive” each time. For the same compound, in test [3], the call was inactive.
On to `O=C(O)CCCC[C@@H]1SC[C@@H]2NC(=O)N[C@@H]21`, for which the max response in [1] was -7.74%. Further, the Potency entry in [2] and in test [4] was “inactive” in each case. Also, the outcome in [3] was inactive.
As to `O=C(O)[C@H](O)[C@@H](O)[C@H](O[C@@H]1O[C@H](CO)[C@H](O)[C@H](O)[C@H]1O)[C@H](O)CO`, in [1], the max response is -7.07%. The Potency result in test [2] and in [4] was “inactive” each time. Moreover, the compound was classed as inactive in test [3].
For `N[C@@H](Cc1cc(I)c(O)c(I)c1)C(=O)O`, the max response in [1] was 18.2%. Further, the Potency entry in test [2] and in test [4] was “inactive” throughout. The compound was classed as inactive in test [3].
`CC1c2ccccc2CN1NC(=O)c1ccc(Cl)c(S(N)(=O)=O)c1` (configuration not stated): the max response in [1] is 33.5%. Also, the Potency entry in test [2] and in test [4] was “inactive” in each case. The outcome in test [3] was inactive.
`CO[C@@]1(NC(=O)CSC[C@@H](N)C(=O)O)C(=O)N2C(C(=O)O)=C(CSc3nnnn3C)CS[C@@H]21`: in test [1], the max response is 3.25%. The Potency entry in [2] and in test [4] was “inactive” in each case. Besides, the compound was classed as inactive in [3].
`O=[N+]([O-])c1nccn1CO[C@@H](CO)[C@H](O)CO`: the max response in test [1] was -9.19%. Besides, the Potency entry in [2] and in test [4] was “inactive” throughout. For the same compound, the call in test [3] was inactive.
As to `O=C(O)Cc1ccc(OCCNC[C@H](O)c2ccccc2)cc1`, in [1], the max response was -2.47%. Moreover, the Potency entry in [2] and in test [4] was “inactive” in each case. In addition, the compound was classed as inactive in [3].
As to `CCCCCC(=O)O[C@]1(C(C)=O)CC[C@H]2[C@@H]3CCC4=CC(=O)CC[C@]4(C)[C@H]3CC[C@@]21C`, the max response in test [1] is 7.11%. For the same compound, the Potency entry in test [2] is “inactive”. Further, the compound was classed as inactive in test [3]. Moreover, in [4], the Potency was 10.3 µM (active).
Consider `C[C@]12CCC(=O)C=C1CC[C@@H]1[C@@H]2[C@@H](O)C[C@@]2(C)[C@H]1CC[C@]2(O)C(=O)COC(=O)CCC(=O)O`, for which the max response in [1] was -22.1%. Besides, the Potency result in [2] and in test [4] was “inactive” each time. Moreover, the outcome in [3] was inactive.
As for `O=C(O)c1[nH]n(-c2ccc(S(=O)(=O)O)cc2)c(=O)c1N=Nc1ccc(S(=O)(=O)O)cc1`, the max response in [1] was -0.65%. Also, the Potency entry in test [2] and in test [4] was “inactive” in each case. In test [3], the call was inactive.
As to `O=C(O)CCC(=O)OC[C@@H](NC(=O)C(Cl)Cl)[C@H](O)c1ccc([N+](=O)[O-])cc1`, the max response in [1] is -4.91%. Further, the Potency entry in [2] and in [4] was “inactive” in each case. Also, the outcome in test [3] was inactive.
Regarding `Cn1cc(S(C)=O)c(=O)c2ccc(F)cc21` (configuration not stated), the max response in test [1] was -4.53%. In addition, the Potency entry in test [2] and in [4] was “inactive” each time. Also, the outcome in test [3] was inactive.
`O=C(Oc1ccccc1)c1cccc(C(=O)Oc2ccccc2)c1`: the max response was -2.16% in [5], -7.52% in [1] and -18.4% in [6]. Also, the Potency entry in test [7], in test [2] and in test [4] was “inactive” each time. In addition, in [3], the compound was called inactive.
As to `O=C(OCC1(COC(=O)c2cccnc2)CCCC(COC(=O)c2cccnc2)(COC(=O)c2cccnc2)C1O)c1cccnc1`, the max response in test [1] is -9.22%. In addition, the Potency result in test [2] and in test [4] was “inactive” each time. Moreover, in test [3], the result was inactive.
Consider `CO/N=C(/C(=O)N[C@@H]1C(=O)N2C(C(=O)OCOC(=O)C(C)(C)C)=C(C)CS[C@H]12)c1csc(N)n1`, for which the max response in [1] is -0.603%. Also, the Potency entry in test [2] and in test [4] was “inactive” each time. For the same compound, the call in test [3] was inactive.
With `CCCC(=O)c1cc(O)c(O)cc1O`, the compound was called inactive in test [8] and in test [3]. Further, the max response was -22.5% in [5], 30.2% in test [1] and -20% in test [6]. Moreover, the Potency result in test [7], in test [2] and in test [4] was “inactive” each time.
Take `CC(=O)N(CC(O)CO)c1c(I)c(C(=O)NCCO)c(I)c(C(=O)NCC(O)CO)c1I` (configuration not stated): in test [1], the max response is 13.7%. Besides, the Potency result in [2] and in test [4] was “inactive” each time. The compound was classed as inactive in test [3].
Consider `Cc1cccc(C)c1NC(=O)c1cc(S(N)(=O)=O)c(Cl)cc1O`, for which, in test [1], the max response was 11.8%. Also, the Potency entry in test [2] and in test [4] was “inactive” throughout. Moreover, in test [3], the compound was classed as inactive.
With `CCc1cc(S(=O)(=O)O)c2cc(C(C)C)cccc1-2`, the max response in [1] was 0.277%. Moreover, the Potency result in test [2] and in [4] was “inactive” in each case. Besides, the call in test [3] was inactive.
With `CC(=O)OC/C=C(C)/C=C/C=C(C)/C=C/C1=C(C)CCCC1(C)C`, the result in test [9] and in test [3] was inactive. Also, the max response is 6.19% and 7.05% in test [5]; -2.65% in test [1]; -22.5% and -3.76% in test [6]. The Potency entry in [7], in test [2] and in test [4] was “inactive” throughout.
With `OC[C@]1(O)OC[C@@H](O)[C@H](O)[C@@H]1O`, the max response in [1] was 13.1%. The Potency result in test [2] and in test [4] was “inactive” throughout. For the same compound, the outcome in [3] was inactive.
On to `Nc1nnnn1-c1ccccc1`, for which the max response in test [1] was 2.05%. Besides, the Potency entry in test [2] and in [4] was “inactive” each time. The compound was called inactive in test [3].
Regarding `CC(C)(C)C(O)/C=C/c1ccc2c(c1)OCO2` (configuration not stated), the max response in test [1] is -15.2%. For the same compound, the Potency entry in test [2] and in [4] was “inactive” throughout. Moreover, the result in [3] was inactive.
